KCNQ2 pot – potentiators of rat KCNQ2 potassium channel; Potassium voltage-gated channel subfamily KQT member 2 (Rattus norvegicus), O88943; CHO-K1 KCNQ2, FluxOR thallium flux fluorescence; active compounds read high; B-score at 10 µM; 0.54% of 310,000 active;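 active = fluorescence ratio B-score at least 3 SD of library B-scores, with initial fluorescence B-score within 3 of them, cut at about 5.3 in these data; same plate scores as AID 2156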;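 note: B-score of peak minus minimum over baseline fluorescence ratio after K+ and Tl+ stimulus; positive B-score means potentiation of KCNQ2 with more thallium influx and brighter signal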
KCNQ2 block – rat KCNQ2 potassium channel inhibitors, primary screen, cell-based, CHO-K1, FluxOR thallium flux, B-score; Potassium voltage-gated channel subfamily KQT member 2 (Rattus norvegicus), O88943; 20 min; active compounds read low; B-score at 10 µM; 1.1% of 310,000 active;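 active = fluorescence ratio B-score at most minus 3 library SDs, with starting brightness B-score within 2 library SDs, cut at about -5.5 in these data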
Kir21 confirm – mouse Kir2.1 channel blockers, retest, confirmation, cell-based, FluxOR thallium flux, duplicate. Tl flux remaining, % of negative control (active compounds read low), % at 10 µM. Kir2.1-expressing cells, FluxOR thallium flux fluorescence; active compounds read low. 41% of 2,300 active. shares compounds with KCNQ2 pot;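 active = Primary-screen hit whose thallium flux fell at least 3 control SD below untreated wells in both duplicates, with normal baseline fluorescence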
HEK293 Tl flux – counter-screen for Kir2.1 inhibitors: effect in parental HEK293 cells; shares compounds with KCNQ2 pot; FluxOR thallium flux fluorescence; 0% = unstimulated blank wells; FluxOR signal as % of negative control (100 = no effect), % at 10 µM; 19% of 2,300 active; AID 2105;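 active = dye signal at least 3 control SD above or below untreated wells in both duplicates, raw fluorescence within 3, either direction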;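 note: percent is based on the flux ratio of peak minus minimum fluorescence over baseline F0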
CHO-K1 Tl ctr – nonspecific thallium flux increase in parental CHO-K1, confirmation, counter-screen for KCNQ2 potentiator project, cell-based, FluxOR thallium flux, duplicate; shares compounds with KCNQ2 pot; parental CHO-K1 cells, FluxOR thallium flux fluorescence; zero = vehicle mean+3SD, 100% = vehicle-minus-blank window; activity increase over 3SD of controls, % at 10 µM; 43% of 1,200 active; AID 2282, 2010;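 active = signal rise of at least 3 SD above the untreated control mean, in both duplicate wells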;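 note: counter screen of KCNQ2 potentiator hits so any rise reflects channel-independent effects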
KCNQ1 pot spec – human KCNQ1 channel potentiation off-target, confirmation, selectivity assay for KCNQ2 potentiator project, cell-based, CHO, FluxOR thallium flux. activation over 3SD threshold, % at 10 µM. shares compounds with KCNQ2 pot. CHO KCNQ1 stable, FluxOR thallium flux fluorescence; beyond 3SD, as % of vehicle-control signal. 28% of 1,200 active;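 active = fluorescence ratio rise of at least 3 SD of vehicle wells above their mean, in both replicate wells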
KCNQ2 pot confirm – rat KCNQ2 channel potentiators, confirmation, cell-based, CHO, FluxOR thallium flux, duplicate | CHO-KCNQ2 cells, FluxOR thallium flux fluorescence | shares compounds with KCNQ2 pot | potentiation, less the hit threshold, % at 10 µM | AID 2287, 2010 | 68% of 1,200 active;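 active = fluorescence ratio rising 3 SD or more over the vehicle control mean in both replicates, plus primary screen hit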;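 note: peak minus minimum thallium fluorescence divided by baseline after K/Tl stimulus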
Kir21 spec – mouse Kir2.1 channel activation off-target, confirmation, selectivity assay for KCNQ2 potentiator project, cell-based, HEK293, FluxOR thallium flux | 2% of 1,200 active | AID 2345, 2010 | shares compounds with KCNQ2 pot | HEK293 Kir2.1, FluxOR thallium flux fluorescence | activity over 3SD threshold, % at 10 µM;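 active = fluorescence ratio rise of at least 3 SD above the vehicle-control mean, seen in both replicates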
KCNQ2 W236L pot – potentiators of retigabine-insensitive KCNQ2 W236L, mechanism study for KCNQ2 potentiator project, cell-based, rat KCNQ2 W236L, CHO, automated patch clamp | shares compounds with KCNQ2 pot | automated patch clamp current | current increase over 3SD of negative controls (%), active compounds read high, % at 25 µM | 10% of 940 active | AID 2558, 2010;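 active = current increase at least 3 SD of the untreated controls above them in both duplicate recordings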
Target sequence (O88943 whole entry W236L, looked up): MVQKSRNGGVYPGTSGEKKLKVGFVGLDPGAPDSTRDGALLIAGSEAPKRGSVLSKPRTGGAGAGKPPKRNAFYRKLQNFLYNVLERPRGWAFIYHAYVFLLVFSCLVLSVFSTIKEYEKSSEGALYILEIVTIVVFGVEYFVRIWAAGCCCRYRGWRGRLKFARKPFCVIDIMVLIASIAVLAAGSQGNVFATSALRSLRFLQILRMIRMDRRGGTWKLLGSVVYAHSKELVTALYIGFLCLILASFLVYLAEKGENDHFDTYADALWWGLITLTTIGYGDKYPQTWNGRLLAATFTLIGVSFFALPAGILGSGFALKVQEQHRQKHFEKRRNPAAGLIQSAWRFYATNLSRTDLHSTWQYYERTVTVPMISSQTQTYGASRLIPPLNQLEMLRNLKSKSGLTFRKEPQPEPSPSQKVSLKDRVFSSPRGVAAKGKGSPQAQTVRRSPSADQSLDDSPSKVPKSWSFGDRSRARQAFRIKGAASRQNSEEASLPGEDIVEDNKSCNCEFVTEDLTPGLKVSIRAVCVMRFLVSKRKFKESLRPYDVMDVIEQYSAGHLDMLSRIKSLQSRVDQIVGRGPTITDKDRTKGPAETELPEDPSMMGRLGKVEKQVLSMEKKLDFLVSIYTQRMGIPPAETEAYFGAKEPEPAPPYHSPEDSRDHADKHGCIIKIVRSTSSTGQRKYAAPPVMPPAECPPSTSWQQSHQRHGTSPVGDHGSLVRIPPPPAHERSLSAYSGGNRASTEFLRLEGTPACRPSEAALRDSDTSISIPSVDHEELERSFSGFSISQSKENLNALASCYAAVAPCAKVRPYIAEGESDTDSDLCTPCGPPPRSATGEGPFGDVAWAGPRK
A number is an active result; 0 = inactive; - = no result given. Most compounds without a hit are left out; they make up all but 1.6% or so of the library.

SMILES | KCNQ2 pot | KCNQ2 block | Kir21 confirm | HEK293 Tl flux | others
CC1=CCC[C@@H]2[C@@](C)(CC/C(C)=C/C(=O)O)[C@H](C)CC[C@@]12C | 15 | 0 | 0 | 136% | CHO-K1 Tl ctr=68;KCNQ1 pot spec=35;KCNQ2 pot confirm=7.9;Kir21 spec=0;KCNQ2 W236L pot=0
CC(Cc1ccc(Cl)cc1)N1CCC(n2nccc2NC(=O)C2CCCC2)CC1 (centres undefined) | 0 | 0 | - | -
C[C@@H]1C=C(C(=O)N2CCOCC2)O[C@H](OCc2ccc(CO)cc2)C1 | 0 | 0 | - | -
CC(C)CNS(=O)(=O)c1ccc(S(=O)(=O)N2CCN(C3CCCC3)CC2)cc1 | 0 | 0 | - | -
CCCCOc1ccc(Br)cc1CSC(=N)N | 0 | 0 | 20% | 0
C/C(=N\NC(=S)NCCc1ccccc1)c1ccc(O)cc1O | 0 | 0 | - | -
O=C(COC(=O)C1CC(=O)N(Cc2ccccc2)C1)c1ccc(Br)cc1 (centres undefined) | - | 0 | - | -
Cc1ccc(NC(=O)C2CC2c2ccccc2)c([N+](=O)[O-])c1 (centres undefined) | 10.9 | 0 | 0 | 0 | CHO-K1 Tl ctr=0;KCNQ1 pot spec=0;KCNQ2 pot confirm=7.1;Kir21 spec=0;KCNQ2 W236L pot=40.5%
Nc1c2c(nc3ccccc13)N(C1CCCCC1)CC2 | 0 | 0 | - | -
CCOc1ccc(CN2CCCC(CO)(Cc3ccccc3F)C2)cc1 (centres undefined) | 0 | 0 | - | -
COCCN=C1N[C@@H](c2ccc(Br)cc2)C(C(=O)OC)=C(C)N1Cc1ccccc1 | - | 0 | 32% | 74%
COc1ccc(C(OCC(O)CNCCc2ccccc2)c2ccc(OC)cc2)cc1 (centres undefined) | - | 0 | 44% | 0
CCC(Cc1ccccc1)NC(=O)c1cc(S(=O)(=O)N2CCCCC2)c[nH]1 (centres undefined) | - | 0 | - | -
COC(=O)Cn1c(O)c(N=NC(=O)CNC(=O)COc2cccc(C)c2)c2ccccc21 | 0 | 0 | - | -
Cc1ccc(N(CC(=O)NC(C)(C)C)C(=O)CS(=O)CC(=O)Nc2ccc(F)cc2)cc1 (centres undefined) | - | 0 | - | -
O=c1c2ccccc2nc(-c2ccccc2Cl)n1O | - | 0 | - | -
COc1ccc(-c2cc(C(=O)N(C)Cc3cccc(OC)c3OC)c3ccccc3n2)cc1OC | - | 0 | - | -
COc1ccccc1NC(=O)Cn1cnc2sc(C)c(S(=O)(=O)N3CCCCC3)c2c1=O | - | 0 | - | -
CCOC(=O)N1c2ccccc2Sc2ccccc21 | - | 0 | - | -
Cc1cc(N/N=C/c2ccc(O)cc2)c2cccc(C)c2n1 | 0 | 0 | - | -
O=C(CNC(=O)c1ccccc1F)NCc1cccnc1 | 0 | 0 | - | -
O=C(c1cccs1)N1CCN(c2cc(Cl)ccc2Cl)CC1 | - | 0 | - | -
C/C(=N\NC(=O)c1sccc1-n1cccc1)c1cccs1 | - | 0 | - | -
O=C(Nc1cccnc1)c1cc(-c2ccc(Cl)cc2Cl)on1 | - | 0 | - | -
O=S(=O)(Nc1nccs1)c1ccc(F)cc1 | - | 0 | - | -
SMILES | KCNQ2 pot | KCNQ2 block | Kir21 confirm | HEK293 Tl flux | others
Cc1sc2nc(C(C)C)nc(SCC(=O)NCc3ccco3)c2c1C | 0 | 0 | 0 | 218%
COc1cc(C(=O)OCC(=O)Nc2cc(C)on2)c([N+](=O)[O-])cc1OC | 0 | 0 | - | -
O=C(Nc1cccc(F)c1)c1ccc(Br)o1 | 0 | 0 | - | -
C/C(=N\NC(=O)c1cc2ccccc2cc1O)c1cc2ccccc2o1 | 21 | 0 | 0 | 452% | CHO-K1 Tl ctr=93;KCNQ1 pot spec=0;KCNQ2 pot confirm=69;Kir21 spec=0;KCNQ2 W236L pot=0
Cc1ccc(C2(CCNC(C)c3cccs3)CCOC(C(C)C)C2)cc1 (centres undefined) | - | 0 | - | -
O=c1c2cc(Cl)ccc2nc(-c2ccc([N+](=O)[O-])cc2)n1O | 9.7 | 0 | 0 | 308% | CHO-K1 Tl ctr=0;KCNQ1 pot spec=0;KCNQ2 pot confirm=42;Kir21 spec=0;KCNQ2 W236L pot=0
Cc1cc2c(N=NC(=O)CCc3ccccc3)c(O)[nH]c2cc1Br | - | 0 | - | -
O=C(COC(=O)c1ccc2c(c1)C(=O)N(Cc1ccncc1)C2=O)Nc1cccc2ccccc12 | - | 0 | - | -
COc1ccc(C(=O)Nc2c(O)ccc3ccccc23)cc1OC | 0 | 0 | - | -
C/C(=N\Nc1ccc(C)c(Cl)c1)c1cccnc1 | - | 0 | - | -
O=[N+]([O-])c1ccc(NC(=S)NCc2ccc(F)cc2)cc1 | 21 | 0 | - | - | CHO-K1 Tl ctr=0;KCNQ1 pot spec=11;KCNQ2 pot confirm=42;Kir21 spec=0;KCNQ2 W236L pot=0
Cc1c(C(=O)O)cccc1-c1ccc(C=O)o1 | - | 0 | - | -
O=CC1=C(c2ccccc2)Oc2ccccc2O1 | - | 0 | 52% | 0
Cn1cncc1C(=O)c1ccccc1 | - | 0 | - | -
COc1ccc(N2CCN(C(=O)COC(=O)CCOc3ccc(C)cc3)CC2)cc1 | - | 0 | - | -
COc1ccc(Cl)cc1NC(=O)NC(C)C | - | 0 | - | -
CC(C)(C)c1ccc(-c2nc(-c3ccncc3)no2)cc1 | 7 | 0 | 0 | 0 | CHO-K1 Tl ctr=54.1;KCNQ1 pot spec=0;KCNQ2 pot confirm=45.5;Kir21 spec=0;KCNQ2 W236L pot=0
Cc1nnc(SC/C=C/c2ccccc2)n(N)c1=O | 0 | 0 | - | -
COc1ccc(-c2[nH]ncc2/C=N\NC(=O)c2cccs2)cc1OC | 0 | 0 | - | -
Cc1ccc(/C=N/Nc2nc(C(C)(C)C)cs2)o1 | 6.9 | 0 | 0 | 70% | CHO-K1 Tl ctr=0;KCNQ1 pot spec=0;KCNQ2 pot confirm=0;Kir21 spec=0;KCNQ2 W236L pot=0
OC(COc1ccc(Cl)cc1Cl)CN1CCc2ccccc2C1 (centres undefined) | - | 0 | 39.5% | 0
Cn1c(-c2ccc(F)cc2)cnc1NCc1ccc(F)cc1 | - | 0 | 38% | 0
c1ccc(COn2nnc3ccccc32)c(COn2nnc3ccccc32)c1 | - | 0 | 71.5% | 0
